25 molecules from PubChem BioAssay (NCATS) can be followed below.

Each structure is given as a SMILES string. Inconclusive results are not listed. Calls of active or inactive are those of the source. Unless noted, calls follow the shape of the dose curve; as a rule, active = well fitted curve in the direction sought with a large enough effect; inconclusive = small, poorly fitted or top-dose-only effect, or another doubt; inactive = no such curve, though single readings can be large; an effect the other way counts as inactive or inconclusive.

A short description of assay [1]: Validation screen for small molecules that induce genotoxicity in human embryonic kidney (HEK293T) cells expressing luciferase-tagged ELG1 (AID 493106). Also: 0% is about no effect. An outline of the steps: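 HEK293T cells expressing luciferase-tagged ELG1 were exposed to compound or DMSO vehicle for 16 hr at 37 °C, 5% CO2. Genotoxic stress raises ELG1 levels, so increased luciferase signal after ONE-Glo addition and 30 min at room temperature marks hits.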

Assay [2] deals with Peptidyl-prolyl cis-trans isomerase NIMA-interacting 1 (Homo sapiens) (UniProt Q13526). Kind of assay: qHTS Validation Assay to Find Inhibitors of Pin1 (AID 504536; active = well fitted inhibition curve with a large enough effect in the polarisation, with a control signal flat, not every such curve was filed as active; the % refers to the polarisation;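 also: 0% = full Pin1 enzyme wells and -100% = no-enzyme wells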). An outline of the steps:
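Fluorescence polarization competition: compounds (titration) displace HiFluor-488-labeled Pin1-1b peptide from Pin1 (0.3 uM final) in pH 7.5 HEPES buffer with DTT, 10 min at room temperature; %Activity normalized to no-enzyme wells, curves fitted.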
On the technique in general: qHTS replaces the single test concentration by a dilution series.

The target of assay [3] is Phosphoglycerate kinase, glycosomal (Trypanosoma brucei brucei) (UniProt P07378). Put plainly: qHTS Validation Assay to Find Inhibitors of Phosphoglycerate Kinase (AID 504547).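 Also: control wells lack PGK and mark full inhibition.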 An outline of the steps: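 Inhibition of the enzyme is judged by a Kinase-Glo Plus luminescent signal following a one-hour incubation at room temperature. Because 1,3-BPG is unstable, it is made in situ by GAPDH at 100nM final; no-PGK wells define the baseline.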

Assay [4] deals with phosphoglycerate mutase (Leishmania major) (UniProt Q4Q090). Kind of assay: qHTS Validation Assay to Find Inhibitors of Phosphoglycerate Mutase (AID 504548). Also: series mostly up to about 58 µM; % is scaled to controls: 0 for no effect and ±100 for the full control effect. An outline of the steps:
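Lm PGAM at 1.25 nM final with substrate in 100 mM TEA pH 7.6, 5 mM MgCl2, 0.01% Tween-20; 45 min at room temperature. Kinase-GloPlus added, 10 min, end-point luminescence read.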

The target in assay [5] is Ubiquitin carboxyl-terminal hydrolase 1 (Homo sapiens) (UniProt O94782). Put plainly: Inhibitors of USP1/UAF1: Pilot qHTS (AID 504865). Also: nearly all actives have a fitted effect of over 35% in size. Also: potency is read from the fitted curve at half-maximal effect. An outline of the steps: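 USP1/UAF1 complex at 1 nM preincubated 15 min at room temperature with compound, then Ub-Rho substrate added at 150 nM final. Fluorescence (480/540 nm) read kinetically in 50 mM HEPES pH 7.8, 0.5 mM EDTA, 1 mM TCEP, 0.1 mg/ml BSA, 0.01% Tween-20.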

Assay [6] can be described thus: qHTS for Inhibitors of ATXN expression: Validation of Cytotoxic Assay (AID 588349). Also: % is scaled to controls: 0 for no effect and ±100 for the full control effect. An outline of the steps:
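HEK293 cells were dosed with titrated compounds for 72 hr at 37 degrees C. Viability was read by CellTiter Glo luminescence, with intracellular ATP as the marker of cell survival.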

The target of assay [7] is Thyrotropin-releasing hormone receptor (Homo sapiens) (UniProt P34981). Kind of assay: qHTS for Small Molecule Agonists and Allosteric Enhancers of Human TRH Receptor: Validation Screen for Agonists (AID 493127;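 active = calcium activation more than 3 SD above the typical response in the agonist read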;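 also: intracellular calcium rise by fluo-8 fluorescence before TRH EC20 addition; 0% is about no effect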). To be noted: TRH receptor agonist cell assay; at 2 µM; stronger effect = higher value. An outline of the steps:
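TRHR-expressing cells were plated overnight in serum-containing medium, then loaded with fluo-8 calcium dye at room temperature for 30 min–1.5 h. After a 10 s baseline, compound was pin-transferred and calcium fluorescence (ex 480/em 530) read kinetically for agonist response.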

Assay [8] is described as follows: Nrf2 qHTS screen for inhibitors: Validation (AID 493153; active = well fitted inhibition curve with a large enough effect in the main read-out, with a control signal flat, not every such curve was filed as active; also: potency is read from the fitted curve at half-maximal effect). The following applies: Potency: luciferase luminescence; viability change: measured here: cytotoxicity max response. An outline of the steps:
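A549 cells carrying an ARE-driven firefly luciferase reporter, in 5% FBS OPTI-MEM, were treated with compounds in concentration-response for 18-24 h at 37°C. Viability was read by CellTiter-Fluor fluorescence, then Nrf2 activity by luciferase luminescence.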

Assay [9] addresses Galactokinase (Homo sapiens) (UniProt P51570). Kind of assay: qHTS Validation Assay for Inhibitors of Human Galactokinase (GALK) (AID 493189). Also: 0% is about no effect. An outline of the steps:
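GALK (5 nM) with 35 uM ATP and 100 uM galactose in HEPES pH 8.0 with MgCl2, NaCl, DTT and BSA. Reaction ran 1 h at room temperature. Residual ATP read by Kinase-Glo Plus luminescence.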

Assay [10] in a line: Validation screen for small molecules that induce DNA re-replication in SW480 colon adenocarcinoma cells (AID 504364). Also: 0% is about no effect. An outline of the steps:
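SW480 cells seeded at 250 per well were exposed to compound or DMSO for 48 hr at 37 C, 5% CO2, then stained with Hoechst for 40 min. DNA content per nucleus was imaged (405 nm ex, 500-530 nm em).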

For assay [11], the target named is DNA dC->dU-editing enzyme APOBEC-3G (Homo sapiens) (UniProt Q9HC16). Kind of assay: qHTS for inhibitors of Vif-A3G interactions: Validation (AID 588379). Also: 0% is about no effect. An outline of the steps: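 HeLa cells stably expressing Vif and A3G-eYFP, 700 cells/well, incubated overnight at 37 deg C, then exposed to compound overnight at 37 deg C. Inhibition of Vif-mediated degradation read as increased yellow fluorescence (Ex 488/Em 500-530) by laser-scanning cytometry.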

Assay [12] concerns the target ATPase family AAA domain-containing protein 5 (Homo sapiens) (UniProt Q96QE3). Put plainly: Validation screen for small molecules that inhibit ELG1-dependent DNA repair in human embryonic kidney (HEK293T) cells expressing luciferase-tagged ELG1 (AID 493107).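 Also: cells co-treated with the DNA-damaging agent 5-fluorouridine alongside compound; series mostly up to about 46 µM; % is scaled to controls: 0 for no effect and ±100 for the full control effect; inhibitors lower the ELG1-luciferase luminescence signal; nearly all actives have a fitted effect of over 70% in size.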 An outline of the steps: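 HEK293T cells expressing luciferase-tagged ELG1 were co-treated with 5-fluorouridine and compound or DMSO for 16 hr at 37 °C, 5% CO2. Luciferase activity was then read with ONE-Glo after 30 min at room temperature; suppressed signal indicates blocked ELG1 function.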

The target in assay [13] is ATP-dependent 6-phosphofructokinase (Trypanosoma brucei brucei) (UniProt O15648). Put plainly: qHTS Assay to Find Inhibitors of T. brucei phosphofructokinase: hit validation (AID 492961).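 Also: luminescence reports ADP formed as PFK phosphorylates fructose-6-phosphate with ATP; series mostly up to about 51 µM; % is scaled to controls: 0 for no effect and ±100 for the full control effect.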 An outline of the steps:
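ADP-Glo luminescence read-out of ADP formed by 1.25 nM PFK from 0.1 mM ATP and 0.5 mM F6P (TEA pH 8.0, 45 min, RT). Compounds titrated; activity normalized to no-enzyme and full-enzyme controls.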

For assay [14], the target named is Estrogen receptor (Homo sapiens) (UniProt P03372). Kind of assay: qHTS assay for small molecule agonists of estrogen receptor alpha signaling (AID 588514; calls by dose curve;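 also: 0% = vehicle only and 100% = reference agonist; nearly all actives have a fitted effect of over 70% in size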). An outline of the steps: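 ER-alpha-UAS-bla GripTite HEK 293 cells in medium with 2% charcoal/dextran-treated FBS were treated with compound titrations at 37 C for 18 hrs; beta-lactamase reporter read by CCF4 fluorescence after 2 hrs at RT.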

Assay [15] has as its target Glucocorticoid receptor (Homo sapiens) (UniProt P04150). Kind of assay: qHTS assay for small molecule agonists of glucocorticoid receptor signaling (AID 588532; active = well fitted curve in the direction sought with a large enough effect in the signal ratio, with a control signal flat; the % refers to the signal ratio;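 also: 100% = dexamethasone at 0.1 µM and 0% = DMSO only wells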). The following applies: HeLa MMTV-bla, beta-lactamase ratio, agonist, 18 h; stronger effect = higher value; percent of dexamethasone control, DMSO zero. An outline of the steps:
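Agonist-mode qHTS: GRE-driven beta-lactamase in HeLa cells exposed 18 h to titrated compounds (up to 92 uM), then CCF4 ratio read after 2 h at RT; Hill-fitted EC50, efficacy relative to 0.1 uM dexamethasone.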

ATP-dependent 6-phosphofructokinase (Trypanosoma brucei brucei), sequence (O15648 whole entry, looked up): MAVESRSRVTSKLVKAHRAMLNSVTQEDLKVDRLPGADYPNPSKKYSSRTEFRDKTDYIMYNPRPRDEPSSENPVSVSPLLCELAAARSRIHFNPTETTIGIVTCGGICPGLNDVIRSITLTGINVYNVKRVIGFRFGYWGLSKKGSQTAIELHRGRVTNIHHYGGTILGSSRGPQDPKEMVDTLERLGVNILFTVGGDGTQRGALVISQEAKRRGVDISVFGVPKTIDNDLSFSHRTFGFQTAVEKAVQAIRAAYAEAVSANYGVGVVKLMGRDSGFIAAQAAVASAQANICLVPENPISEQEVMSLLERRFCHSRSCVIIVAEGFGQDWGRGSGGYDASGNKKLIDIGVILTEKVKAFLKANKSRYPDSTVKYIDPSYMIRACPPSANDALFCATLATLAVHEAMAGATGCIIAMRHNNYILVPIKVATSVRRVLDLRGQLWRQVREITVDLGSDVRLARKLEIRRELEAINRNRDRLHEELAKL
Thyrotropin-releasing hormone receptor (Homo sapiens), sequence (P34981 whole entry, looked up): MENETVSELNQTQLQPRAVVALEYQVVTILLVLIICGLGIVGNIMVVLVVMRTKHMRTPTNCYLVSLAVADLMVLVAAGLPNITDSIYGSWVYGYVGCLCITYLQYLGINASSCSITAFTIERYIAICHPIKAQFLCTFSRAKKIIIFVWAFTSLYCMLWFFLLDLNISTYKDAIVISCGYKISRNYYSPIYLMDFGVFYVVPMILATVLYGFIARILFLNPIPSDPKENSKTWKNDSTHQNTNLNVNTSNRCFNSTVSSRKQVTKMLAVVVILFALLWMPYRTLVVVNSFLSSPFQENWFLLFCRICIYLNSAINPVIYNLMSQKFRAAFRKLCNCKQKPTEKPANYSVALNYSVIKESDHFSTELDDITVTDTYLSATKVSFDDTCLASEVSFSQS
phosphoglycerate mutase (Leishmania major), sequence (Q4Q090 1-553): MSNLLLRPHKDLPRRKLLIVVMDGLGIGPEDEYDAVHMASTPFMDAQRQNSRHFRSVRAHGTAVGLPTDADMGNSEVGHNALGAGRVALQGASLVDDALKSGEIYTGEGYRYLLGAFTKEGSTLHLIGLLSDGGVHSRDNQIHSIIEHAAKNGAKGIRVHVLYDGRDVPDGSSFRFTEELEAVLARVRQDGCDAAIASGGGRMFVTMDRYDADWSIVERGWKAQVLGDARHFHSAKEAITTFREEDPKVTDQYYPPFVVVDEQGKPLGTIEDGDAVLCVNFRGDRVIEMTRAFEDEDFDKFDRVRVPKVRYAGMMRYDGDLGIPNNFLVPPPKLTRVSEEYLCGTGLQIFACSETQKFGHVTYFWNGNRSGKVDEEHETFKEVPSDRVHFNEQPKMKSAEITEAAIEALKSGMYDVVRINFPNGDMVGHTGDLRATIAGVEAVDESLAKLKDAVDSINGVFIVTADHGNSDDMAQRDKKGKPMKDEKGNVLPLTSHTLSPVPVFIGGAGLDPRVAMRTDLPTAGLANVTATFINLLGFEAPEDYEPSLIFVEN
Peptidyl-prolyl cis-trans isomerase NIMA-interacting 1 (Homo sapiens), sequence (Q13526 whole entry, looked up): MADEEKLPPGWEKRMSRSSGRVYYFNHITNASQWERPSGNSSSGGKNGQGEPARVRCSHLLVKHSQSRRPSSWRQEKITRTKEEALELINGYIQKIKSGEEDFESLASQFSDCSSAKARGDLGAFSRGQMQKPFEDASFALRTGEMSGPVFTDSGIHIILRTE
Phosphoglycerate kinase, glycosomal (Trypanosoma brucei brucei), sequence (P07378 whole entry, looked up): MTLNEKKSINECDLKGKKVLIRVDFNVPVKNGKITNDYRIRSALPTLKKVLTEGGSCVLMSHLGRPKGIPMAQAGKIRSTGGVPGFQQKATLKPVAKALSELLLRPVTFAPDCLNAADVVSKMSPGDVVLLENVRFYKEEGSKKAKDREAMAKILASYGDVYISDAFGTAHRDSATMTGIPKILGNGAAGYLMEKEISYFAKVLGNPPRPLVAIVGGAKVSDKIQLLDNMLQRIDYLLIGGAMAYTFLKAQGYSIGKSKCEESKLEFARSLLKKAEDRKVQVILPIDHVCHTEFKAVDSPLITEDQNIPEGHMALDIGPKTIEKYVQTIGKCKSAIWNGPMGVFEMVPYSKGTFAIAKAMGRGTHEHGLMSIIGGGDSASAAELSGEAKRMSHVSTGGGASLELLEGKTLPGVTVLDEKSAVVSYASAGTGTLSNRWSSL
DNA dC->dU-editing enzyme APOBEC-3G (Homo sapiens), sequence (Q9HC16 whole entry, looked up): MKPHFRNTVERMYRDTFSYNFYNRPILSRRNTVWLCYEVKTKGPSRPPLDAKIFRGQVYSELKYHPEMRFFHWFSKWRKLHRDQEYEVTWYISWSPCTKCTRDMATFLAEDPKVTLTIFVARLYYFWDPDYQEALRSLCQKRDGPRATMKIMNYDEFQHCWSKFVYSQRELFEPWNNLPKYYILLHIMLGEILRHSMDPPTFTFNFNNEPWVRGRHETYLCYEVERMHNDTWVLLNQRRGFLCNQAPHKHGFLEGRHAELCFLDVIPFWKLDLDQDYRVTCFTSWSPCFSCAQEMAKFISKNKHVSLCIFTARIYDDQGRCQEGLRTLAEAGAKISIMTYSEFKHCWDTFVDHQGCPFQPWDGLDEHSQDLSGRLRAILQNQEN
Ubiquitin carboxyl-terminal hydrolase 1 (Homo sapiens), sequence (O94782 whole entry, looked up): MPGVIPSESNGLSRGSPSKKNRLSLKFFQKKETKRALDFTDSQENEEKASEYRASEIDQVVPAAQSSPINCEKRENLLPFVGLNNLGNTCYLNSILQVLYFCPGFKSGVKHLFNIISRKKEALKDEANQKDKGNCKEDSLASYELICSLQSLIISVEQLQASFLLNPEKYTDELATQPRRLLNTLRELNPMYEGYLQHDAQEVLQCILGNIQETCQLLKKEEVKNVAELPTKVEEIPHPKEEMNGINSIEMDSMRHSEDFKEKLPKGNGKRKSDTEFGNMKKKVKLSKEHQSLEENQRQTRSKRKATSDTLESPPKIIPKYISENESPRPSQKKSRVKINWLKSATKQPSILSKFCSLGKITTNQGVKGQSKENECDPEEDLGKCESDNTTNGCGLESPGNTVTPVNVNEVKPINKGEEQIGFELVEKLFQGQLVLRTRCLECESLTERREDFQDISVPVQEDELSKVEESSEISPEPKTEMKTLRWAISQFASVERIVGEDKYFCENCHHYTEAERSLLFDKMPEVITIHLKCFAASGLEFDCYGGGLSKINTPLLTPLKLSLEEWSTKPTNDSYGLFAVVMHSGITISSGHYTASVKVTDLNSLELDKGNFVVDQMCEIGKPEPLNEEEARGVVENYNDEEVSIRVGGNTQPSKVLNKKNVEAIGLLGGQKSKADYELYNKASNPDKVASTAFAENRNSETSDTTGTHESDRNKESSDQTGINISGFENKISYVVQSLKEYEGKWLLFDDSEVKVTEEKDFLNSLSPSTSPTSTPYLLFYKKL
Galactokinase (Homo sapiens), sequence (P51570 whole entry, looked up): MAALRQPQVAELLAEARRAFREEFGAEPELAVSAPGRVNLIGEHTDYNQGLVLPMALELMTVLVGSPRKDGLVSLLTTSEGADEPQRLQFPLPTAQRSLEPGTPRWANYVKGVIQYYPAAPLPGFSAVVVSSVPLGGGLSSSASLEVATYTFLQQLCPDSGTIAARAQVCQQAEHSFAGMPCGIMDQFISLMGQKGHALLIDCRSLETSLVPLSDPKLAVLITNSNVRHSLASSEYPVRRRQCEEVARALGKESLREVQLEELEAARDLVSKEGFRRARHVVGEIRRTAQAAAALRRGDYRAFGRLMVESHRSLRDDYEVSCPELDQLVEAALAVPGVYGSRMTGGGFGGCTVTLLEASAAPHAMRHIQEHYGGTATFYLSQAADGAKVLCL
Glucocorticoid receptor (Homo sapiens), sequence (P04150 whole entry, looked up): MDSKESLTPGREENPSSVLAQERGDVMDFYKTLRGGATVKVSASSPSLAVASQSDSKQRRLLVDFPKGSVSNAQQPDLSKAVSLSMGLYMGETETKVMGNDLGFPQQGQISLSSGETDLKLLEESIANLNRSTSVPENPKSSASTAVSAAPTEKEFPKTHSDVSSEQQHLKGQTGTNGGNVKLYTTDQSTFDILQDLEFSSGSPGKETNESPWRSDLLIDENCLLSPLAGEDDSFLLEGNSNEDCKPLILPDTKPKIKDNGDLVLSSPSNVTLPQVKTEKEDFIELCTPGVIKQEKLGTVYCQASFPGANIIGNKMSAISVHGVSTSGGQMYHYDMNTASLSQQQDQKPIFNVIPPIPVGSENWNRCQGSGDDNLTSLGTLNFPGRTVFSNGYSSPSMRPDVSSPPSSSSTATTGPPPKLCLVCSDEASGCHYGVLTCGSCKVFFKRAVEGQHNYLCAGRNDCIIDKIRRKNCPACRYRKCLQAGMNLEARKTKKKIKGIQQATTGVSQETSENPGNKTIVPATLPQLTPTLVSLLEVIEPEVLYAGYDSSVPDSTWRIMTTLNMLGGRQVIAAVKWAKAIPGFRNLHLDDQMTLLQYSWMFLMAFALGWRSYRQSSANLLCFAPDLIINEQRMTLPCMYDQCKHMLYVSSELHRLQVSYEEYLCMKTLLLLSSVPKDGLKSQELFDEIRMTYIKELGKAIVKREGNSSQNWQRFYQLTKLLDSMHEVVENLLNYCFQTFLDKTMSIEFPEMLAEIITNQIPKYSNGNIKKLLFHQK
Estrogen receptor (Homo sapiens), sequence (P03372 whole entry, looked up): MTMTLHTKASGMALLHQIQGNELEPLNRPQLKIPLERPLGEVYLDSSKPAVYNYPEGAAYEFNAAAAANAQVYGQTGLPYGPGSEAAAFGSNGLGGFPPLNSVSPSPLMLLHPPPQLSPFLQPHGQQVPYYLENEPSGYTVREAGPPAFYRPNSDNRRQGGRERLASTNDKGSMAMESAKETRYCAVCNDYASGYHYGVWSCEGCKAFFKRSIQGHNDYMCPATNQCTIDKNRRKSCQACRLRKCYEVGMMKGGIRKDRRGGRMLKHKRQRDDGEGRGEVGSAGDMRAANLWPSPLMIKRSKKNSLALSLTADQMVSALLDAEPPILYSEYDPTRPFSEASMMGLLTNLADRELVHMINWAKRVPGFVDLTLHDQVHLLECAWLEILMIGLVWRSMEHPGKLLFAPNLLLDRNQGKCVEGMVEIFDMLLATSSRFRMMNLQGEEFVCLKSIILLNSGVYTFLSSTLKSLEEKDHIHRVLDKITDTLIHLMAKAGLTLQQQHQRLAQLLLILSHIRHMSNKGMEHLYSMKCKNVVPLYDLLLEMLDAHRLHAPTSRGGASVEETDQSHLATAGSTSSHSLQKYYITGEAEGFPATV

Regarding `Nc1ncnc2n[nH]c(Nc3ccc(F)cc3)c12`, the molecule was classed as inactive in assay [1], in assay [2], in [3], in assay [4] and in assay [6]. Further, the Potency entry in assay [5] is “inactive”.

With `CC(C)N(CCC(=O)c1ccc2ccccc2c1)Cc1ccccc1`, the outcome in assay [1], in [9], in assay [10], in assay [2], in assay [3] and in assay [11] was inactive. Further, the activation in assay [7] was 3.12% (inactive). In addition, the Potency entry in assay [8] is “inactive”. In addition, in assay [8], the viability change was -0.356%.

Consider `N[C@@H](Cn1ccc(=O)c(O)c1)C(=O)O`, for which the outcome in [1], in assay [2], in [3], in assay [4] and in assay [6] was inactive. The Potency entry in assay [12] and in [5] was “inactive” in each case.

As to `O=[N+]([O-])c1ccc(-c2nc(-c3ccc(F)cc3)c(-c3ccncc3)[nH]2)cc1`, the outcome in [1], in assay [9], in assay [10], in assay [3], in assay [4] and in assay [6] was inactive. The activation in assay [7] is 4.88% (inactive). Further, the Potency in assay [8] was 16.4 µM (active). Further, the viability change in assay [8] was -1.66%.

For the molecule `CCCCCCCCCCCCCCCC[N+](C)(C)Cc1ccccc1`, in assay [5], the Potency is 50.1 µM (active).

As for `O=C(Nc1ccc(Cl)cc1)Nc1ccc(Cl)c(Cl)c1`, the result in assay [13] and in assay [14] was inactive. Besides, the Potency result in assay [5] is “inactive”. For the same molecule, in [15], the activation was 4.25% (inactive).

For the molecule `Cn1cnc2c(NCc3ccccc3)nc(NCCO)nc21`, the molecule was called inactive in [1], in assay [9], in [10], in assay [2], in assay [3] and in assay [4]. Also, the molecule was called inactive in assay [6] and in [11]. In addition, the Potency entry in assay [12], in [8] and in [5] was “inactive” throughout. In [7], the activation was 0.188% (inactive). Besides, in assay [8], the viability change is 8.36%.

Consider `CN(C)c1cc2c(Nc3ccc4c(cnn4Cc4ccccc4)c3)ncnc2cn1`, for which the result in assay [1], in [9], in [2], in [3] and in assay [4] was inactive. For the same molecule, the activation in assay [7] was 2.12% (inactive).

As to `O=[N+]([O-])c1ccc(O)c2ncccc12`, the result in assay [13] was inactive.

Turning to `O=C(CCCCC(=O)Nc1c(I)cc(I)c(C(=O)O)c1I)Nc1c(I)cc(I)c(C(=O)O)c1I`, the Potency result in assay [5] is “inactive”.

Take `Cc1nn(-c2ccccc2)c(C)c1/C=N/N1CCN(Cc2ccccc2)CC1`: the call in [1], in [2], in [3], in [4] and in assay [6] was inactive. For the same molecule, in assay [8], the Potency result is “inactive”. In [8], the viability change is -3.49%.

In the case of `CC(NCCC(c1ccccc1)c1ccccc1)c1ccccc1` (stereo unspecified), the result in assay [13] was inactive.

With `Brc1ccc([C@H]2CN3CCSC3=N2)cc1`, the result in assay [1], in [9], in assay [10], in assay [3], in [4] and in assay [6] was inactive. Also, the Potency result in [12], in [8] and in assay [5] was “inactive” each time. For the same molecule, in assay [7], the activation is -2.94% (inactive). Also, in [8], the viability change was -0.405%.

Take `O=C1NC(=O)/C(=C/c2ccc3c(c2)OC(F)(F)O3)S1`: the Potency entry in assay [8] and in [5] was “inactive” each time. For the same molecule, in assay [8], the viability change was -9.96%. Also, the molecule was called inactive in assay [2], in assay [3], in assay [4] and in [6].

With `O=S(=O)(O)c1ccc2nc(-c3ccccc3)[nH]c2c1`, the molecule was classed as inactive in assay [13]. For the same molecule, the Potency entry in assay [5] was “inactive”.

For `CC(=O)OCC[N+](C)(C)C`, the Potency result in [5] is “inactive”.

Consider `C[N+](C)(C)CCO`, for which the molecule was classed as inactive in assay [1], in assay [9], in assay [10], in [2], in [3] and in [4]. For the same molecule, the molecule was called inactive in assay [6]. Besides, the Potency result in [12], in assay [8] and in assay [5] was “inactive” in each case. Moreover, the viability change in assay [8] is -3.89%.

Regarding `CN1CCC(Nc2ncc3ncnc(Nc4ccc(F)c(Cl)c4)c3n2)CC1`, the result in assay [13] was inactive. In [5], the Potency result was “inactive”.

With `CN1CCCN(C(c2ccccc2)c2ccc(Cl)cc2)CC1` (stereo unspecified), the Potency result in assay [5] was “inactive”.

For `CCCCCCCCCCCCCCCC[n+]1ccccc1`, the call in [13] was inactive. In addition, the activation in assay [15] was 4.95% (inactive).

Consider `Nc1ccc2cc3ccc(N)cc3nc2c1`, for which, in assay [13], the call was inactive. In addition, the Potency entry in assay [5] is “inactive”.

Regarding `CCCCCCCCCCCCCC[N+](C)(C)C`, in [13], the molecule was classed as inactive. Further, the Potency in assay [5] is 50.1 µM (active).

For the molecule `CCN(CC)CCNC(=O)c1ccc(NS(C)(=O)=O)cc1`, the molecule was called inactive in assay [1], in [2], in [3], in [4] and in assay [6]. The Potency result in [12], in assay [8] and in assay [5] was “inactive” in each case. Moreover, the viability change in [8] was 5.75%.

`O=C1NC(c2cccc([N+](=O)[O-])c2)=CCN1c1ccccc1O`: the result in assay [1], in [9], in [10], in assay [2], in [3] and in [4] was inactive. The molecule was called inactive in assay [6] and in assay [11]. Besides, the Potency result in [12], in assay [8] and in assay [5] was “inactive” each time. Also, the activation in assay [7] is 1.25% (inactive). In addition, in assay [8], the viability change was -1.13%.

Regarding `COc1ccccc1N1CCN(CCN2C(=O)CC3(CCCC3)CC2=O)CC1`, the molecule was classed as inactive in [1], in [9], in assay [10], in assay [2], in assay [3] and in assay [4]. In addition, the molecule was classed as inactive in [6] and in assay [11]. For the same molecule, the Potency entry in assay [12], in [8] and in [5] was “inactive” each time. For the same molecule, in [7], the activation was 2.31% (inactive). In assay [8], the viability change is 9.42%.
